Assay results from PubChem BioAssay.
A number with no mark means an inactive call.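 How the source made its calls: active means compounds whose cell count with miR-34 switched on is under 0.7 times the count with it off; inactive means the rest.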

experiment: viability loss with induced miR-34 in A549 – imaging, A549 dox-inducible miR-34, nuclei and caspase counts, primary screen (AID 1347080); conditions: A549 miR-34 inducible, Hoechst nuclei count, 48 h; stronger effect = lower value; further: test concentration not given here

SMILES | fold change
CCCCCCC(=O)O[C@H]1CC[C@H]2[C@@H]3CC(=O)C4=CC(=O)CC[C@]4(C)[C@H]3CC[C@]12C | 0.899
CC1OC(=O)C(C(C)C)NC(=O)C(C(C)C)OC(=O)C(C(C)C)NC(=O)C(C)OC(=O)C(C(C)C)NC(=O)C(C(C)C)OC(=O)C(C(C)C)NC(=O)C(C)OC(=O)C(C(C)C)NC(=O)C(C(C)C)OC(=O)C(C(C)C)NC1=O (stereo not given) | 0.784
C[C@@H]1CC([C@H](O)CC2CC(=O)NC(=O)C2)C(=O)[C@@H](C)C1 (stereo not given in full) | 1.01
CC(C)CC(NP(=O)(O)OC1OC(C)C(O)C(O)C1O)C(=O)NC(Cc1c[nH]c2ccccc12)C(=O)O (stereo not given) | 0.95
CN[C@@H]1CC2OC(C)([C@@H]1OC)n1c3ccccc3c3c4c(c5c6ccccc6n2c5c31)C(=O)NC4 (stereo not given in full) | 0.831
CCCCCc1cc(O)c2c(c1)OC(C)(C)[C@@H]1CCC(C(=O)O)=CC21 (stereo not given in full) | 0.953
COC(=O)[C@@]1(O)CC2OC1(C)n1c3ccccc3c3c4c(c5c6ccccc6n2c5c31)C(=O)NC4 (stereo not given in full) | 0.903
CCCCCCC(=O)O[C@H]1CC[C@H]2[C@@H]3C[C@@H](O)C4=CC(=O)CC[C@]4(C)[C@H]3CC[C@]12C | 0.966
CC[C@@]1(O)C(=O)OCc2c1cc1n(c2=O)-c2cc3ccccc3nc2C1 | 1.01
CCCCCCC(=O)O[C@H]1CC[C@H]2[C@@H]3C=CC4=CC(=O)CC[C@]4(C)[C@H]3CC[C@]12C | 0.948
